Imprint erasure = genomic imprint erasure induction; AID 1948; Potency, µM (titrated, usually from 60.7 µM), for the others: top-dose activity change, positive = activation, most hits filed as activators; 110,000 compounds, 0.02% hits; mouse ES Peg3-LacZ reporter, beta-gal luminescence, 40 h
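Imprint erasure is scored as LacZ activity from the silenced maternal Peg3 allele in feeder-free female ES cells cultured 40 h with LIF. Luminescence is normalized to in-plate negative controls and fitted to the Hill equation.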
p53ts 32C tox = p53ts cell cytotoxicity, permissive temperature | Potency, µM (series often up to 46.1 µM), inactives show at the top dose activity change, negative = cytotoxicity, actives largely listed as cytotoxic | 130,000 compounds, 0.93% hits | H1299-p53A138V at 32C, ATP luminescence viability, 24 h;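 also: 0% = DMSO and -100% = full killing by reference compound; nearly all actives have a fitted effect of over 55% in size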
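Cells: H1299 p53ts (A138V), 600/well, pre-incubated 16–30 h at 37C. Cpd up to 46 uM, 24 h, 32C. Readout: ATPlite luminescence, 20 min RT. Normalization: DMSO vs tamoxifen 100 uM. AC50 by Hill equation.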
IkB sig inh = IkB pathway inhibition in ABC-DLBCL cells. ABC-DLBCL IkBa-CBG/CBR dual luciferase ratio, 4 h; response scale: scaled: untreated 0%, proteasome inhibitor 100%. Potency, µM (titrated, usually from 57.1 µM), for the others: at the highest dose IkBa stabilization activation. 110,000 compounds, 0.04% hits; active = well fitted curve in the direction sought with a large enough effect in the signal ratio, not every such curve was filed as active; inconclusive = small, poorly fitted or top-dose-only effect, or a change in a side signal; the % refers to the signal ratio;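 also: the direction sought is a rising ratio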
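In this assay, an IκBα–CBG68 fusion accumulates when IKK-driven degradation is blocked; native CBR normalizes for cell number. OCI-Ly3 cells were treated 4 h with compound and doxycycline, then green and red light read after Chroma-Glo addition.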
p53ts 39C tox = kills p53ts cells at the nonpermissive temperature; H1299-p53A138V viability at 39C, ATP luminescence, 24 h; Potency, µM (titrated, usually from 46.1 µM), inactives show at the top dose activity change, negative = cell killing, usual class: cytotoxic; 130,000 compounds, 1.5% hits; AID 902; also: % is scaled to controls: 0 for no effect and ±100 for the full control effect; nearly all actives have a fitted effect of over 55% in size
The depositor's hits bear a star; u = inconclusive; x = no result given; ! = not confirmed by another sample; [ ] = dose if it differs, or a comment. Most compounds without a hit are left out; they make up all but 1.7% or so of the library. Unless noted, calls follow the shape of the dose curve; as a rule, active = well fitted curve in the direction sought with a large enough effect; inconclusive = small, poorly fitted or top-dose-only effect, or another doubt; inactive = no such curve, though single readings can be large; an effect the other way counts as inactive or inconclusive. Potency is read from the fitted curve at half-maximal effect.

SMILES	Imprint erasure	p53ts 32C tox	IkB sig inh	p53ts 39C tox
Cc1ccc(Cl)cc1Nc1nn2c(=O)c3ccc(C(=O)NCc4cccs4)cc3nc2s1	-20%[10.9 µM]	13µM*	1%	16µM*
COc1cccc(-c2cc(C(=O)Nc3cnn(Cc4ccc(Cl)cc4Cl)c3)no2)c1	-7%[10.9 µM]	u	4%	10µM*
Oc1ccc2c3c1O[C@H]1c4[nH]c5ccccc5c4C[C@@]4(O)C(C2)N(CC2CC2)CCC314 (some centres undefined)	-8%	x	x	x
Cc1c2ccncc2c(C)c2c1[nH]c1ccccc12	-31%	13µM*	u	13µM*
C[C@@H]1CC[C@@]2(OC1)O[C@H]1[C@@H](O)[C@H]3[C@@H]4CC[C@H]5C[C@@H](O[C@@H]6O[C@H](CO)[C@H](O[C@@H]7O[C@H](CO)[C@@H](O)[C@H](O[C@@H]8OC[C@@H](O)[C@H](O)[C@H]8O)[C@H]7O[C@@H]7O[C@H](CO)[C@@H](O)[C@H](O[C@@H]8O[C@H](CO)[C@@H](O)[C@H](O)[C@H]8O)[C@H]7O)[C@H](O)[C@H]6O)[C@H](O)C[C@]5(C)[C@H]4CC[C@]3(C)[C@H]1[C@@H]2C	-27%	3%[1.84 µM]	u	13µM*
C[C@H]1C(=O)O[C@H]2CCN3CC=C(COC(=O)[C@](C)(O)[C@@]1(C)O)[C@H]23	x	x	1%[11.4 µM]	x
C=C[C@@H]1CN2CC[C@@H]1C[C@H]2[C@H](O)c1ccnc2ccccc12	x	x	1%[11.4 µM]	x
O=C1C(Cl)=C(Cl)C(=O)C(Cl)=C1Cl	-50%	5µM*	u	u
CCOc1ccc(NC(=O)CSc2oc(-c3ccccc3)nc2S(=O)(=O)c2ccc(Cl)cc2)cc1	-34%[10.9 µM]	u	-3%	2µM*
CN(CCC(=O)O)C1=Nc2ccc(Cl)cc2C(c2ccccc2)=[N+]([O-])C1	-11%[10.9 µM]	7%[9.22 µM]	-1%[11.4 µM]	2%[9.22 µM]
COC(=O)C[C@]1(C(=O)OC)CN(C#N)N(c2ccc(Cl)cc2)C12c1ccccc1-c1ccccc12	x	6.3µM*	x	u
O=S(=O)(NCCO)c1cc[c]([Sb](=[O])([OH])[OH])cc1	x	14%[9.22 µM]	0%[11.4 µM]	17%[9.22 µM]
COC(=O)[C@H](N)CCCN=C(N)N[N+](=O)[O-]	x	-10%	2%	10%
CC1=CC(=O)c2c(O)cccc2C1=O	-36%	6.3µM*	x	10µM*
C[C@@H]1[C@H]2C=C[C@@H]1[C@@H](c1c3ccc(=O)c(O)c-3oc3c(O)c(O)ccc13)[C@@H]2C(=O)O	x	6%[9.22 µM]	-1%[11.4 µM]	2%[9.22 µM]
COc1cc2[nH]c(=O)n(CCCCCC(=O)N3CCN(c4cccc(C(F)(F)F)c4)CC3)c(=O)c2cc1OC	-8%[10.9 µM]	u	u	13µM*
CC(C)n1cc2c3c(cccc31)[C@@H]1C[C@H](C(=O)O[C@@H](C)[C@H](C)O)CN(C)[C@H]1C2	x	-13%	-7%	0%
COc1cccc(NC(=O)c2ccc3c(=O)n4nc(Nc5ccccc5OC)sc4nc3c2)c1	-43%[10.9 µM]	-10%	u	u
Nc1ccccc1C(=O)O	1%	-1%[1.84 µM]	4%	-5%
CC(C)C[C@H]1C(=O)N2CCC[C@@H]2[C@]2(O)O[C@](NC(=O)[C@H]3C=C4c5cccc6[nH]cc(c56)C[C@H]4N(C)C3)(C(C)C)C(=O)N12	x	x	2%[11.4 µM]	x
Fc1ccc(C(OCCN2CCN(CCCc3ccccc3)CC2)c2ccc(F)cc2)cc1	-32%	u	u	32µM*!
Cc1nc2ccccc2cc1C[N+]12CN3CN(CN(C3)C1)C2	-9%[10.9 µM]	-2%[9.22 µM]	0%[11.4 µM]	-1%[9.22 µM]
Cc1cc2c(C(C)C)c(O)c(O)c(C=O)c2c(O)c1-c1c(C)cc2c(C(C)C)c(O)c(O)c(C=O)c2c1O	-22%	20µM*!	u	20µM*
CN(C)c1ccc(N)cc1	-17%	-2%[1.84 µM]	u	32µM*
Cc1cc(SCc2sc(-c3ccc(C(F)(F)F)c(F)c3)nc2C)ccc1OCC(=O)O	-9%	-12%	x	-15%
SMILES	Imprint erasure	p53ts 32C tox	IkB sig inh	p53ts 39C tox
OCCN1CCN(CCCN2c3ccccc3Sc3ccc(C(F)(F)F)cc32)CC1	-34%	u	-1%[25.6 µM]	13µM*!
CN(C)C(=S)SSC(=S)N(C)C	-84%	-21%[1.84 µM]	6.3µM*	90%
CC(=O)OC1CC(OC(C)=O)[C@]2(C)C(CC(OC(C)=O)[C@]3(C)C2CC[C@@]2(C)C(c4ccoc4)C[C@H]4O[C@]432)C1(C)C (some centres undefined)	-1%	-3%	x	1%
C=C(C)CN1CC[C@@]23c4c5ccc(O)c4O[C@H]2c2[nH]c4ccccc4c2C[C@]3(O)[C@@H]1C5	-11%	u	u	32µM*
c1ccc(CCCN2CCN(CCOC(c3ccccc3)c3ccccc3)CC2)cc1	-25%	u	u	32µM*
CC[C@@]1(O)CC(O)c2c(cc3c(c2O)C(=O)c2c(O)ccc(O)c2C3=O)C1C(=O)OC (some centres undefined)	-14%	u	x	13µM*
